Screening data (PubChem)
Shown are actives, neighbours in structure and some others; about 4% of the full set was active somewhere.
PAX8 reporter: inhibitors of PAX8-driven TPO luciferase reporter, primary screen, RMG-I cells, single concentration | AID 652154, 2013 | 360,000 compounds, 1.2% hits | SteadyGlo, 24 h | inhibition, % at 12.6 µM;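 active = mean replicate inhibition at least 60% with every replicate also reaching 60%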;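 note: luciferase light reporting Pax8 driven TPO promoter activity; plate controls were median of neutral control wells for no effect and mitoxantrone controls for full effect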
Shn3 3UTR inh: reduction of Shn3 3'UTR firefly luciferase signal, primary screen, Schnurri-3 inhibitor project, cell-based, Clone20 osteoblasts, set 2. inhibition, % at 12.5 µM. 360,000 compounds, 0.52% hits. AID 588674, 2011. Clone20 osteoblast Shn3 3'UTR firefly luciferase, 24 h;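 active = mean inhibition of at least 75% with every replicate also reaching 75%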;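 note: 0% = median of neutral control wells and 100% = pilot-screen positive control compound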
Gli-Sufu block: Gli-Sufu pathway antagonists, primary screen, luciferase luminescence, Sufu-KO-LIGHT cells, uHTS | Sufu-KO-LIGHT fibroblasts, Gli luciferase reporter luminescence | inhibition, % at 5 µM | 340,000 compounds, 0.74% hits | AID 588413, 2011;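 active = inhibition above about 55%, limit read from the data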;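 note: 0% = DMSO-treated cells and 100% = wells with medium but no cells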
Mdm2-MdmX inh: inhibitors of human Mdm2-MdmX association, primary screen, cell-based, luminescence, split luciferase, SaOS-2, uHTS. SaOS-2 split-luciferase Mdm2/MdmX complementation. AID 485346, 2010. Protein Mdm4 (Homo sapiens) + E3 ubiquitin-protein ligase Mdm2 (Homo sapiens), …. inhibition, % at 8 µM. 330,000 compounds, 3% hits;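 active = inhibition of at least 50% at 8 µM in the primary screen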
Target sequence (O15151 whole entry, looked up): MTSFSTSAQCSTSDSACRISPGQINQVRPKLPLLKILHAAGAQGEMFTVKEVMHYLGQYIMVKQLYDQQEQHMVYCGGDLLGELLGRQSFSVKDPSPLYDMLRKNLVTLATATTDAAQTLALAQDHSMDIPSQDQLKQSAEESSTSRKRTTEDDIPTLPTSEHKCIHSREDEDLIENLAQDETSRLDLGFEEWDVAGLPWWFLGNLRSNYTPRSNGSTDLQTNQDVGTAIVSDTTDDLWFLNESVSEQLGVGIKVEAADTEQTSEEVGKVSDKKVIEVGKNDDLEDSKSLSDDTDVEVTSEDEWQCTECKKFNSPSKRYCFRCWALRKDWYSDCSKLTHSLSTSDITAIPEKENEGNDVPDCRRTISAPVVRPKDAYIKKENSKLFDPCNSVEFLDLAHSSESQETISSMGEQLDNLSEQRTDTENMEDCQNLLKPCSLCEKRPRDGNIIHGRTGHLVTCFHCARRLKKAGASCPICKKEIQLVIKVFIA
Target sequence (Q00987 whole entry, looked up): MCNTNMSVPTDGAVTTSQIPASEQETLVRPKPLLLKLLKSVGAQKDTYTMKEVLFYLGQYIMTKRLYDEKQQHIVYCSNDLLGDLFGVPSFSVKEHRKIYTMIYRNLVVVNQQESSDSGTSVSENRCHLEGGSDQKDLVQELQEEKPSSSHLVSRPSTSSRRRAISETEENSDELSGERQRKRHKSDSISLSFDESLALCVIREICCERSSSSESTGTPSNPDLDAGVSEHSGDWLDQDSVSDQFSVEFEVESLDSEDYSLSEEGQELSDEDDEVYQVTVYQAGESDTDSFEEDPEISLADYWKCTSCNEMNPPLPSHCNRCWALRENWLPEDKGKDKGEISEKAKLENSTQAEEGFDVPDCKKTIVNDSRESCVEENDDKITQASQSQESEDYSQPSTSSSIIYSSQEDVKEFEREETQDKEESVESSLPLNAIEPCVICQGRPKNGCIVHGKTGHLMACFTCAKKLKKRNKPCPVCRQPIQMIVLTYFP
CSC inhib: cancer stem cell viability inhibitors, primary screen, luminescence; inhibition, % at 7.5 µM; cancer stem cell-like cells viability; 300,000 compounds, 1.1% hits; AID 2717, 2010; in the data active = inhibition above about 75%; tested in HMLE shEcad cells
Beta apoptosis: inhibitors of cytokine-induced beta cell apoptosis, primary screen, luminescence; AID 435005, 2010; 300,000 compounds, 0.8% hits; protection from apoptosis, % (test concentration not listed); INS-1E cytokine-induced death, ATP luminescence, 48 h; percent of positive-control rescue, neutral wells zero;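 active = Every replicate reaches about 75%, or at least half do and their mean reaches it too, limit read from the data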;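 note: 0% = cytokine-treated negative control wells and 100% = positive control rescue; higher means more ATP so stronger rescue from cytokine killing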
Gli antag conf: Gli-SUFU pathway antagonists, confirmation, single concentration, luciferase luminescence, Sufu-KO-LIGHT cells | shares compounds with Gli-Sufu block | inhibition, % at 5 µM | 2,500 compounds, 40% hits | Gli luciferase reporter;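 active = mean inhibition at 5 µM reaching about 45%, limit read from the data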;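 note: plate controls were DMSO-treated cells for no effect and wells lacking cells for full effect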
Gli cytotox: cytotoxicity in Sufu-KO-LIGHT cells, confirmation, cytotoxicity control for Gli-SUFU antagonist project, cell-based, ATP luminescence, single concentration; 2,500 compounds, 32% hits; cytotoxicity, % at 5 µM; shares compounds with Gli-Sufu block;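 active = mean cytotoxicity at 5 µM above about 25%, limit read from the data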;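 note: cells exposed to compound overnight for roughly 16 to 18 hours; plate controls were DMSO wells with cells for no effect and medium without cells for full effect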
Wnt3a counter: Wnt3a reporter signal inhibition, confirmation, counter-screen for Gli-SUFU antagonist project, Wnt-LIGHT cells, luminescence, single concentration. shares compounds with Gli-Sufu block. inhibition, % at 6.25 µM. Wnt3a-driven luciferase reporter. AID 651995, 2013. 2,500 compounds, 20% hits;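 active = mean inhibition above about 25%, limit read from the data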
Active calls of the source: *.

Results for Cn1nccc1C(=O)Oc1cccc(/C=N/NC(=O)c2ccccc2O)c1 ?
PAX8 reporter: -107.7; Shn3 3UTR inh: -96.2; Gli-Sufu block: -11.3; Mdm2-MdmX inh: 3.6; CSC inhib: 4.0; Beta apoptosis: 1.7

Results for NNc1ccc2c(C(F)(F)F)cc(C(F)(F)F)nc2n1 ?
PAX8 reporter: 18.9; Shn3 3UTR inh: -10.1; Gli-Sufu block: -16.6; Mdm2-MdmX inh: 28.8; CSC inhib: 10.6; Beta apoptosis: -5.7

Results for O=C(Cn1c(-c2ccccc2)c[n+]2ccsc12)c1ccc(Br)cc1 ?
PAX8 reporter: -15.2; Shn3 3UTR inh: 22.0; Gli-Sufu block: 50.4; Mdm2-MdmX inh: 39.2; CSC inhib: -10.1; Beta apoptosis: 26.6; Gli antag conf: 45.1*; Gli cytotox: 17.3; Wnt3a counter: -30.7

Results for CCn1c(C)c(C)c2cc(C(=O)NCCN3CCOCC3)ccc21 ?
PAX8 reporter: 14.4; Shn3 3UTR inh: 8.9; Gli-Sufu block: 57.7*; Mdm2-MdmX inh: -11.3; CSC inhib: -6.5; Beta apoptosis: -3.7; Gli antag conf: 29.2; Gli cytotox: 6.2; Wnt3a counter: -10.3

How did CCOC(=O)C[N+](C)(C)CCOC1CC2CCC1(C)C2(C)C (stereo not drawn) do in these assays?
PAX8 reporter: 1.6; Shn3 3UTR inh: 25.8; Gli-Sufu block: 45.3; Mdm2-MdmX inh: 21.7; CSC inhib: -2.4; Beta apoptosis: 6.0

How did Cc1ccc(-c2csc(NCCc3nc4cc(Cl)c(Cl)cc4n3CCCO)n2)cc1 do in these assays?
PAX8 reporter: -12.3; Shn3 3UTR inh: -10.4; Gli-Sufu block: 57.3*; Mdm2-MdmX inh: -18.0; CSC inhib: 11.5; Beta apoptosis: -1.4; Gli antag conf: 25.1; Gli cytotox: 34.6*; Wnt3a counter: -58.7

Results for NC(=O)c1c(-c2ccc(Cl)cc2Cl)csc1NC(=O)Cc1ccccc1 ?
PAX8 reporter: -9.3; Shn3 3UTR inh: 62.1; Gli-Sufu block: 56.5*; CSC inhib: 4.6; Beta apoptosis: 96.2*; Gli antag conf: 61.9*; Gli cytotox: 20.5; Wnt3a counter: 6.4

Results for COc1cccc(NC(=S)N2CCC(Cc3ccccc3)CC2)c1 ?
PAX8 reporter: 11.4; Shn3 3UTR inh: 2.0; Gli-Sufu block: 51.1; Mdm2-MdmX inh: 3.3; CSC inhib: 8.6; Beta apoptosis: 3.9; Gli antag conf: 30.2; Gli cytotox: 21.2; Wnt3a counter: -45.9

How did C[C@H]1CN([C@@H](C)CO)C(=O)Cc2cc(NC(=O)Cc3cn(C)c4ccccc34)ccc2O[C@@H]1CN(C)Cc1ccncc1 do in these assays?
PAX8 reporter: -10.9

Results for CCN(C(=O)COC(=O)/C=C/c1cnc2ccccc2n1)C1CCS(=O)(=O)C1 (stereo not drawn) ?
PAX8 reporter: 2.1; Shn3 3UTR inh: 7.3; Gli-Sufu block: 56.1*; Mdm2-MdmX inh: -18.9; CSC inhib: -8.7; Beta apoptosis: -7.9; Gli antag conf: 17.8; Gli cytotox: -3.1; Wnt3a counter: -14.5

What do the screens show for `COc1ccc(S(=O)(=O)N[C@@H]2C=C[C@H](CC(=O)N3CCN(c4ccccc4)CC3)O[C@H]2CO)cc1`?
PAX8 reporter: -2.2
